Data as given in PubChem BioAssay AID720504 (National Center for Advancing Translational Sciences (NCATS), 2013).
Among all 360,000 compounds or so, about 10,000 (2.8%) were called active. Inconclusive results (about 4%) are left out. For the sample, actives were picked, then their nearest neighbours and some compounds at random. Unmarked numbers belong to inactive results. Calls follow the shape of the dose curve; as a rule, active = well fitted inhibition curve with a large enough effect; inconclusive = small, poorly fitted or top-dose-only effect; inactive = flat fitted curve, though single readings scatter.

The compounds below were run against Serine/threonine-protein kinase PLK1 (Homo sapiens) (UniProt P53350) (assay: qHTS for Inhibitors of PLK1-PDB (polo-like kinase 1 - polo-box domain): Primary Screen). Details: Plk1 PBD binding of FITC phosphopeptide, fluorescence polarization.
Chain of Serine/threonine-protein kinase PLK1 (Homo sapiens) (P53350 whole entry, looked up, the tested form may be a part): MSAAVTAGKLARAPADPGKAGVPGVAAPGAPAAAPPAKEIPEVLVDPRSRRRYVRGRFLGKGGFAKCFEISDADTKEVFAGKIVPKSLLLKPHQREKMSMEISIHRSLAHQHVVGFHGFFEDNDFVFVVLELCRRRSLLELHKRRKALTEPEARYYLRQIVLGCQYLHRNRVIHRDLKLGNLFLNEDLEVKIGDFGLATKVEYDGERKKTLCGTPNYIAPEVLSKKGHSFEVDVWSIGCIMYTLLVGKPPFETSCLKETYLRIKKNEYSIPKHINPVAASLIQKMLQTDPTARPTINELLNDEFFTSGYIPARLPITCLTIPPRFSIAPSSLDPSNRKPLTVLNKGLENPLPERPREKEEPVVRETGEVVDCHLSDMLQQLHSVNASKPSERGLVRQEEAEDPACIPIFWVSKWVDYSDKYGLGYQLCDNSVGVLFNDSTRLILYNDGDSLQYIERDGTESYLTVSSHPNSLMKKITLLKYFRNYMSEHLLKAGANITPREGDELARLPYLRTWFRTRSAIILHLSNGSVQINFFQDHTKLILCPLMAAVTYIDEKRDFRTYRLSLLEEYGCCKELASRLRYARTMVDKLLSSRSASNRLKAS
% is scaled to controls: 0 for no effect and ±100 for the full control effect; potency is read from the fitted curve at half-maximal effect.
Also: nearly all actives have a fitted effect of over 65% in size.
For max response, negative = inhibition in this document: series mostly up to about 57 µM.

Compound | max response, negative = inhibition | Potency
Cc1cc(C)n2nc(C(=O)N3CCN(Cc4ccc5c(c4)OCO5)CC3)nc2n1 | -1.06% | –
Cc1ccc(CN(C)C[C@@H]2OCc3cnnn3CCCC(=O)N([C@@H](C)CO)C[C@H]2C)cc1 | -4.71% | –
COc1ccc(C(=O)NCC2CCCO2)cc1S(=O)(=O)NCc1ccc(Cl)cc1 (stereo not given) | -11.7% | –
CCc1ccccc1S(=O)(=O)Cc1ccc(C(=O)NCCc2ccccc2)o1 | – | 26.7 µM (active)
C[C@H]1CN([C@@H](C)CO)C(=O)CCCn2cc(nn2)CO[C@@H]1CN(C)S(=O)(=O)c1ccccc1C#N | -15.7% | –
NCCCCC(C(=O)O)N(C(=O)OCc1ccccc1)C(=O)OCc1ccccc1 (stereo not given) | -19.2% | –
COC(=O)c1sccc1NC(=O)c1ccc(Cl)cc1 | -7.12% | –
CCN(CC)C(=O)C1=C(C)N(Cc2ccc(C(C)(C)C)cc2)C(=O)C(CC(=O)NCc2cccc3ccccc23)C1 (stereo not given) | -4.44% | –
N#Cc1nc(COc2ccc(Cl)cc2)oc1N1CCCC1 | -6.72% | –
O=C(CCc1[nH]c2ccccc2c1Sc1ccccc1)N(CCO)CCO | – | 29.9 µM (active)
NC(=O)C1(N2CCCCC2)CCN(C(=S)Nc2ccc(Cl)cc2)CC1 | 1.24% | –
O=C(C1CCCO1)N1CCN(C(=O)C23CC4CC(CC(C4)C2)C3)CC1 (stereo not given) | -0.452% | –
CCOc1ccc(CCN2C(=O)C(=O)N([C@@H](CC(C)C)CN3CCC[C@H]3CN3C(=O)C(=O)NC[C@@H]3Cc3ccccc3)C[C@@H]2CC(C)C)cc1 | -0.137% | –
COc1ccc(CN2CCC(C)(Oc3cccc(F)c3)C2)c2ccccc12 (stereo not given) | -19.3% | –
CN1CCn2cnc(C(=O)NCC(=O)OC(C)(C)C)c2C1=O | -1.56% | –
O=C1OCCC1=COCCCCOC=C1CCOC1=O | 1.79% | –
COc1ccc2c(c1)C(=C(C#N)C#N)C(=O)N2CCc1ccccc1 | – | 2.67 µM (active)
O=C(NCc1ccccc1)C1c2ccccc2OCC(=O)N1CCCN1CCOCC1 (stereo not given) | -0.492% | –
COc1ccccc1OCCOc1ccc(/C=C2\C(=N)N3N=C(C)SC3=NC2=O)cc1 | -15.8% | –
CC(C)CCC(=O)Nc1cc(S(=O)(=O)N2CCOCC2)ccc1N1CCCC1 | -0.0205% | –
C[C@@H]1CN([C@H](C)CO)C(=O)c2cc(Br)cnc2O[C@@H]1CN(C)Cc1cncnc1 | -13.8% | –
CC(=O)c1cccc(-c2cnc3c(NC=O)cc(-c4cccc(C(=O)N(C)C)c4)cn23)c1 | -7.52% | –
Cc1cccc(S(=O)(=O)N(C)C[C@@H]2OCc3cnnn3CCCC(=O)N([C@H](C)CO)C[C@@H]2C)c1 | -8.68% | –

Compound | max response, negative = inhibition | Potency
Cc1ccccc1NC(=O)Cc1nc(COC(=O)C(C)(C)Oc2ccc(Cl)cc2)cs1 | -1.61% | –
CCN(CC)C(=O)C1=C(C)N(Cc2ccc(OC)cc2)C(=O)C(CC(=O)NCc2ccco2)C1 (stereo not given) | 5.53% | –
O=C(Nn1cnnc1)c1ccc([N+](=O)[O-])cc1 | -3.8% | –
C[C@@H]1Cn2cnc(C(=O)Nc3ccc(CNC(=O)OC(C)(C)C)cc3)c2C(=O)N1 | -11.4% | –
CC(C)c1cccc(C(C)C)c1Nc1cn[nH]c1 | 3.35% | –
COc1ccc(-n2c(C)cc(C(=O)COC(=O)c3cc(OC)c(OC)cc3NC(=O)c3cccs3)c2C)cc1 | -3.08% | –
O=C(c1ccc(Cl)c(Cl)c1)N1CCCC1 | -20.7% | –
CCCCN1C(=O)/C(=C(/C#N)C(N)=O)c2ccccc21 | -17.1% | –
Cc1ccccc1N1CC(C(=O)Nc2nnc(SCCC3OCCO3)s2)CC1=O (stereo not given) | – | 21.2 µM (active)
CCC(=O)Nc1sc(C(=O)Nc2ccccc2)c(C)c1C(=O)OC | -13% | –
O=C1[C@H]2[C@@H](c3ccc(C(F)(F)F)cc3)N[C@]3(CCCN(Cc4ccc(Cl)cc4)C3=O)[C@H]2C(=O)N1Cc1ccccc1 | -4.13% | –
Cc1ccc(CSc2nsc(C)c2C#N)cc1 | – | 15 µM (active)
C#CCOc1ccccc1/C=C1/C(=O)ON=C1C | – | 2.38 µM (active)
CC(=O)N1Cc2ccccc2CC1C(=O)O (stereo not given) | – | 2.67 µM (active)
CC1(c2cccc(Br)c2)NC(=O)N(CC(=O)NCCC2=CCCCC2)C1=O (stereo not given) | -9.46% | –
COCCNc1nc(NCc2ccc(NC(C)=O)cc2)c2sccc2n1 | -10.2% | –
CCOc1ccc(N(CC)S(=O)(=O)c2cccc3nsnc23)cc1 | -8.88% | –
CSc1ccccc1NC(=O)CN(C)CC(=O)Nc1ccc(Cl)cc1[N+](=O)[O-] | -4.66% | –
Cc1ccc(S(=O)(=O)N2CC[C@H]3[C@@H](C2)C(=O)C[C@@H](c2ccccc2)N3S(=O)(=O)c2ccc(C)cc2)cc1 | -5.58% | –
COc1ccc(C(=O)CCc2ccccc2O)c(OC)c1 | -0.281% | –
CC(=O)Nc1nc(N(C)C)nc(N(C)C)n1 | 6.17% | –
CCCCCCC(O)(CCN1CCCCC1)c1ccccc1 (stereo not given) | – | 29.9 µM (active)
CCOC(=O)[C@]12CCC=C1N(Cc1ccco1)C(=O)[C@H](CC(=O)NCc1cccc(C(F)(F)F)c1)C2 | -26% | –

Compound | max response, negative = inhibition | Potency
CC1(C)CC(=O)C=C(c2ccccc2CO)C1=O | -0.138% | –
COc1ccc(OCc2nnc3n2N=C(c2ccccc2)C(CC(=O)O)S3)cc1 (stereo not given) | – | 1.5 µM (active)
CCOC(=O)CSc1nc(C)c(Oc2ccc(Cl)cc2Cl)c(=O)[nH]1 | -19.2% | –
CCOC(=O)CNc1nc(Cl)nc(Nc2ccc(OC)cc2OC)n1 | 0.534% | –
COC(=O)c1ccc2nc(-c3ccc(F)cc3)c(Cc3ccc(C)cc3)n2c1 | 1.02% | –
O=C(Nc1ccncc1)Nc1ccc(F)cc1 | 2.49% | –
Cc1ccc(S(=O)(=O)N2[C@@H](c3ccccc3F)C(C(=O)O)=CC[C@H]2c2ccc(Cl)cc2)cc1 | -15.9% | –
COc1ccc(-c2csc(C(O)c3cccc(Cl)c3)n2)cn1 (stereo not given) | -6.07% | –
Cc1ccc(C)c(C(O)c2ncc(-c3cccc4ccccc34)[nH]2)c1 (stereo not given) | -3.49% | –
CCCOc1ccc(F)cc1-c1cc(C(=O)Nc2ccc(F)c(Cl)c2)[nH]n1 | 0.655% | –
CC(C)CN1C(=O)CN(S(C)(=O)=O)CC1(C)C(=O)NCc1ccccc1 (stereo not given) | 4.65% | –
CCC(C(=O)Nc1c(C)cccc1C)n1c(-c2cc(C)cs2)nc2ccccc21 (stereo not given) | -9.18% | –
O=C1/C(=C/c2ccc(F)cc2)SC(=S)N1CCCC(=O)N1CCCCC1CCO (stereo not given) | -15.9% | –
O=C1CCCCC1Sc1ccc(Cl)cc1[N+](=O)[O-] (stereo not given) | – | 4.74 µM (active)
CSCCC(NS(=O)(=O)c1ccccc1F)C(=O)N1CC=C(c2ccccc2)CC1 (stereo not given) | 0.274% | –
CCOC(=O)c1c(NC(=O)CN2C(=O)NC3(CCC(C)CC3)C2=O)sc(C)c1CC (stereo not given) | -5.1% | –
CCc1cccc(C)c1NC(=O)COC(=O)CNC(=O)c1cccs1 | -0.37% | –
CCN1CCN(C(c2cccnc2)c2cc(Cl)c3cccnc3c2O)CC1 (stereo not given) | – | 10.6 µM (active)
COc1ccc(-c2[nH]ncc2/C=N/NC(=O)c2cc(Br)ccc2O)c(OC)c1 | – | 26.7 µM (active)
COc1cccc(C(NC(C)=O)c2nc(-c3ccccc3OC)cs2)c1 (stereo not given) | -10% | –
CN1OC[C@@H]2CN[C@H](c3ccc(-c4ccccc4)cc3)C[C@@H]21 | 5.71% | –
Cc1cc(C)c(C=NNc2nc3c([nH]2)c(=O)n(C)c(=O)n3C)c(C)c1 | -11.3% | –
O=C(c1ccc(CS(=O)Cc2ccccc2Cl)o1)N1CCN(c2ccccc2)CC1 (stereo not given) | -18.2% | –

Compound | max response, negative = inhibition | Potency
COCCNc1nc(Nc2ccccc2Cl)c2sc(-c3ccccc3)cc2n1 | -12.6% | –
CCCCc1ccc(S(=O)(=O)NC(=O)C2(C)CCN2C(=O)c2c(C)noc2C)cc1 (stereo not given) | -12% | –
O=C(Nc1ccc(Cl)c(C(F)(F)F)c1)C1Cc2c(-c3ccccc3Oc3ccccc3)ccnc2O1 (stereo not given) | -6% | –
CCc1nc2ccc(C(=O)Nc3cccc(OC)c3)cn2c1N(CCC(C)C)CCN(C)C | 0.24% | –
CCOC(=O)C(C)n1cnc2c(nnn2-c2cccc(OC)c2)c1=O (stereo not given) | 1.99% | –
CC(=O)/C(=N\Nc1ccc(Cl)cc1Cl)Sc1cccc2cccnc12 | – | 4.23 µM (active)
CSc1sc(C(=O)NC(=O)NCc2cccnc2)c(C)c1-c1ccon1 | -0.192% | –
CCc1c(C)[nH]c(=S)c(C#N)c1C | – | 29.9 µM (active)
COc1ccc(/C=N/NC(=O)C(C)N(c2ccc(OC)cc2)S(C)(=O)=O)cc1 (stereo not given) | – | 26.7 µM (active)
COc1ccc(C2/C(=C(/O)c3ccccc3)C(=O)C(=O)N2C)c(OC)c1 (stereo not given) | 0.389% | –
COCCNc1ncnc2c1ncn2[C@H]1CN(CCN2CCOCC2)C[C@@H](CO)O1 | -5.67% | –
CCOC(=O)C1=CCC2C(=O)N(Cc3ccccc3)C(=O)C12 (stereo not given) | -2.51% | –
C=C1C(=O)OC2C1CCC(C)=CCCC1(C)OC21 (stereo not given) | -24.4% | –
COc1ccc(Nc2cc(=O)oc3ccccc23)cc1 | -6.94% | –
CCCCOCCCNC(=O)C[C@@H]1C[C@@]2(C(=O)OCC)CCCC=C2N(CCC2=CCCCC2)C1=O | 4% | –
O=C(NNC(=S)Nc1ccccc1)c1cccc(S(=O)(=O)N2CCOCC2)c1 | 2.12% | –
CN1OC[C@@H]2CN(S(=O)(=O)c3cccc(C(F)(F)F)c3)[C@H](c3ccc(-c4cc5ccccc5o4)cc3)C[C@@H]21 | -19.4% | –
O=C(NNS(=O)(=O)c1ccc(F)cc1)c1cnccn1 | -1.36% | –
O=C1C=C(c2ccc(Cl)cc2)C(=O)N1Nc1ccccc1 | – | 6.7 µM (active)
O=C(Cn1cnc2ccccc2c1=O)Nc1cccc(S(=O)(=O)N2CCCCC2)c1 | – | 26.7 µM (active)
COc1ccc(CNC(=O)c2ccc(-c3cccnc3)c3ccoc23)cc1OC | -7.35% | –
